# Autofluor 339: intrinsic fluorescence of library compounds, ex339/em460 – biochemical, MLSMR library, data from DPM-DC assay, artefact control, profiling panel. compound autofluorescence, ex339/em460 nm, NADH buffer; active compounds read high; 1 = no-compound wells, NADH background. fluorescence fold increase at 10 µM. actives 5.5% (n = 65,000);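 active = at 10 µM, mean starting fluorescence two-fold or more over control wells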;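 also: signal is the first read of a kinetic run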
# WNV NS2B-NS3 inh: inhibitors of West Nile virus NS2B-NS3 protease; P06935; WNV NS2B-NS3 protease, fluorogenic substrate Ex360/Em465; active compounds read low; z-score (concentration not given with the values); actives 0.18% (n = 65,000); AID 577; in the data active = z-score below about -3
# A340 absorber: absorbance at 340 nm; compound absorbance at 340 nm, fold over control; fold change at 10 µM; 65,000 tested, under 10 active;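 active = at 10 µM dose, initial 340 nm absorbance at least 2 fold that of control wells; inactive = change under 2 fold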;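 also: initial absorbance extrapolated from kinetic A340 decline of NADH oxidation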
# BAP1 inh: inhibitors of human BAP1 deubiquitinase; actives 0.48% (n = 72,000); Q92560; recombinant BAP1, Ub-AMC hydrolysis fluorescence kinetic; active compounds read low; calls only at 20 µM;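 active = activity remaining at or below 50% of control, provided the compound also passes the data quality filters; inactive = the rest, including low values that fail the filters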;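 also: 100% = DMSO wells rate and 0% = substrate alone blank rate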
# M1 antag: blocks the rat M1 muscarinic receptor response to acetylcholine; actives 3.4% (n = 64,000); B-score at 10 µM; P08482; CHO-M1 cells, Fluo-4 calcium, ACh EC80 antagonist mode; active compounds read low;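 active = calcium fluorescence response, raw or row-and-column corrected B-score, differing from the plate sample mean either way at a set confidence level, mostly lower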
# M1 ag: activates the M1 muscarinic receptor. CHO-M1 cells, Fluo-4 calcium fluorescence, agonist mode; active compounds read high. B-score at 10 µM. actives 3% (n = 64,000);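 active = fluorescence rise, raw or as B-score row- and column-corrected plate score, outside the 99.7% band of its plate's samples, either direction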
# M1 antag conf: confirmation of rat M1 muscarinic receptor antagonists | shares compounds with M1 antag | CHO-M1 cells, Fluo-4 calcium, ACh EC80 antagonism; active compounds read low | calcium response (max-min fluorescence) at 10 µM | actives 43% (n = 1,700);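 active = calcium response below the same-plate mean of wells given acetylcholine alone at its 80%-effect dose, minus 3 SD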;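 also: raw fluorescence intensity difference in arbitrary instrument units and not normalized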
# mGluR4 antag: acts on human mGluR4 in M1 antagonist selectivity test; shares compounds with M1 antag; CHO-mGluR4 calcium flux, Fluo-4 fluorescence, glutamate EC80; active compounds read low; fluorescence response (max-min) at 10 µM; actives 0.9% (n = 1,700);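 active = fluorescence response below the plate's average for near-maximal glutamate wells, less 3 SD of those wells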;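 also: raw unnormalized fluorescence span taken in the window right after glutamate addition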
# * marks the source's active call; other numbers are inactive results; i = inactive; x = no result given. The list is not random: actives were taken first. Their share in the collection is about 9.7%.
SMILES,Autofluor 339,WNV NS2B-NS3 inh,A340 absorber,BAP1 inh,M1 antag,M1 ag,M1 antag conf,mGluR4 antag
CC12CC3CC(C1)CC(NC(=O)c1ccc4ccccc4n1)(C3)C2,x,x,x,i,x,x,x,x
Cc1cc(N2CCN(C(=O)c3ccco3)CC2)n2nc(C)nc2n1,1.1,1.3,1,i,-0.75,-0.36,x,x
O=C(Nc1cccc(N2CCCC2)c1)c1cccs1,1.1,1.8,1,i,0.046,0.54,x,x
CCOC(=O)c1c(-c2cccs2)csc1NC(=O)CSc1ncn[nH]1,1.1,0.54,1,i,-2.7*,-0.39,621,235
Cc1cc(C)c2c(N)c(C(=O)c3ccccc3)oc2n1,1.1,0.32,1,i,-0.35,0.35,x,x
CCC1CCCCN1CCNC(=O)C1CCN(S(=O)(=O)c2c(C)noc2C)CC1 (stereo not given),1.1,-0.79,1.1,i,-12*,0.076,385*,179
COc1cc(-c2nc(S(=O)(=O)c3ccc(C)cc3)c(N3CCOCC3)o2)cc(OC)c1OC,1.4,0.07,1.1,i,-13*,0.43,569,183
Cn1c(CCN2CCCCC2)nc2cc(NS(=O)(=O)c3ccc(F)cc3)ccc21,1.1,-1.5,0.98,i,-1.8*,-0.52,474*,207
O=C(Nc1ccc(S(=O)(=O)N2CCCCCC2)cc1)C1CCCO1 (stereo not given),1.1,-1.2,1,i,-3.2*,-0.0033,654,218
COc1ccccc1C1C(C#N)=C(N)Oc2cc(C)n(CCCn3ccnc3)c(=O)c21 (stereo not given),1.2,1.3,1,i,-2.6*,-0.61,379*,201
COCCNS(=O)(=O)c1ccc(SC)cc1,1.2,-0.68,1.1,i,-3.2*,-0.2,610,267

# Compound activity (PubChem BioAssay)
